# Assay results taken from PubChem BioAssay (NCATS).
# Records with an inconclusive call do not appear. Where a call stands in place of a potency, no number is given. Activity calls are given as the source filed them. Calls follow the shape of the dose curve; as a rule, active = well fitted inhibition curve with a large enough effect; inconclusive = small, poorly fitted or top-dose-only effect; inactive = flat fitted curve, though single readings scatter.
# Assay: Primary qHTS for inhibitors of nuclear receptor binding SET domain protein 2 (NSD2) in an isogenic RCH-ACV NSD2 p.E1099K mutant (9B) (AID 1645876); also: nearly all actives have a fitted effect of over 70% in size
# Details: RCH-ACV (leukaemia line) NSD2 E1099K (9B) viability, CellTiter-Glo, 72 h; series mostly up to 44.9 µM
SMILES,Potency,"activity change, negative = viability loss"
COc1c2c(c(C)c3c1C(=O)OC3)OC1(C)CC(O)C3(O)C(C)(C)OC(=O)CCC3(C)C1C2 (stereo unspecified),inactive,–
C=C1C[C@@]23CC[C@@H]4[C@](C)(C(=O)O)CCC[C@@]4(C)C2=CC[C@H]1C3,inactive,–
C/C=C/C=C/C=C/C(=O)O[C@@H]1[C@@H](OC)C2=C(C(=O)N(C(C)C(=O)O)C2)[C@@]2(C)CCCC(C)(C)[C@H]12 (stereo partly specified),inactive,–
COC12CC3C(C(C)C1=CC(=O)O2)C(O)C(OC(C)=O)C1C(C)(C)C(OC(C)=O)CCC31C (stereo unspecified),inactive,–
C[C@@H]1C(=O)O[C@H]2CC34[C@H]5C[C@@H](C(C)(C)C)C36[C@@H](OC(=O)[C@@H]6O)O[C@@]4(C(=O)O5)[C@]21O (stereo partly specified),inactive,–
COC1=CC(=O)O[C@@H](CCc2ccccc2)[C@@H]1O,inactive,–
CC(=O)O[C@H]1CC[C@@]2(CI)C(=CC[C@@H]3[C@@H]2CC[C@]2(C)[C@@H]([C@H](C)CCCC(C)C)CC[C@@H]32)C1,–,-4.5% [at 9.23 µM] (inactive)
C[C@]1(O)CC[C@@H]2C(C(=O)O)=CO[C@@H](O[C@@H]3O[C@H](COC(=O)c4ccc(O)cc4)[C@@H](O)[C@H](O)[C@H]3O)[C@@H]21,inactive,–
COc1cc2c(cc1O)C1(Cc3ccc4c(c3C1=O)OCO4)N(C)CC2 (stereo unspecified),inactive,–
C=C1C(=O)O[C@H]2[C@H]1[C@@H](OC(=O)C(C)CO)C[C@@]1(C)[C@H](O)CCC(=O)[C@H]21 (stereo partly specified),inactive,–
CC1CCC2C(C)(C)C(O)CCC2(C)C12Cc1c(O)cc3c(c1O2)CN(C(CCC(N)=O)C(=O)O)C3=O (stereo unspecified),inactive,–
